# “And” between values parts separate entries of the source, which are not always exact repeats. Equal entries are not always repeated. Results filed as inconclusive are left out. The source holds several records for some structures; these can differ, active in one and inactive in another. The source made the active and inactive calls. How the source made its calls, unless noted: active means hit-call score of the fitted dose curve at least 0.9, where 1 is the maximum; inactive means score below 0.9.
# Assays:
# [1] = read-out: Interleukin-1 alpha (IL1a), IL1A (gene 3552); assay: BSK_LPS_IL1a: BioMAP Diversity Plus: LPS Assay for Interleukin-1 alpha (IL1a) Biomarker Activity (AID 2283080); conditions: primary human HUVEC with PBMC; actives raise or lower the signal
# Summary of the method: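 HUVEC/PBMC co-culture, LPS system; 24 h after dosing; IL-1a by ELISA; gain or loss of signal fitted bidirectionally vs DMSO baseline.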
# [2] = read-out: Monocyte Chemoattractant Protein-1 (MCP1), CCL2 (gene 6347); assay: BSK_LPS_MCP1: BioMAP Diversity Plus: LPS Assay for Monocyte Chemoattractant Protein-1 (MCP1) Biomarker Activity (AID 2283081); conditions: primary human HUVEC with PBMC; actives raise or lower the signal;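 on AC50: secreted MCP-1 protein quantified by ELISA in culture supernatant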
# Summary of the method: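 ELISA read-out of MCP-1 after 24 h chemical dosing of a human umbilical vein endothelial cell/peripheral blood mononuclear cell co-culture stimulated with LPS. Gain or loss of signal fitted relative to DMSO controls.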
# [3] = BSK_LPS_PGE2: BioMAP Diversity Plus: LPS Assay for Prostaglandin E2 (PGE2) Biomarker Activity (AID 2283082); conditions: primary human HUVEC with PBMC; actives raise or lower the signal;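 on AC50: secreted prostaglandin E2 measured by ELISA in LPS-stimulated co-culture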
# Summary of the method: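 Endpoint derived from bidirectional curve fitting versus DMSO of ELISA-measured PGE2 in LPS-stimulated human primary vascular co-culture (HUVEC with PBMC) harvested at 24 h.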
# [4] = read-out: Macrophage colony-stimulating factor (MCSF), CSF1 (gene 1435); assay: BSK_LPS_MCSF: BioMAP Diversity Plus: LPS Assay for Macrophage colony-stimulating factor (MCSF) Biomarker Activity (AID 2283083); conditions: primary human HUVEC with PBMC; actives raise or lower the signal
# Summary of the method: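 HUVEC + PBMC co-culture (human primary), 24 h post-dose; M-CSF by ELISA; gain/loss of signal fitted bidirectionally vs DMSO baseline.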
# [5] = read-out: Tissue Factor, F3 (gene 2152); assay: BSK_LPS_TissueFactor: BioMAP Diversity Plus: LPS Assay for Tissue Factor Biomarker Activity (AID 2283084); conditions: primary human HUVEC with PBMC; actives raise or lower the signal
# Summary of the method: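 HUVEC/PBMC co-culture, LPS-activated; CD142 ELISA read 24 h post-dose; bidirectional curve fit vs DMSO negative control.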
# [6] = read-out: Tumor necrosis factor (Homo sapiens) (UniProt P01375); assay: BSK_LPS_TNFa: BioMAP Diversity Plus: LPS Assay for Tumour Necrosis Factor alpha (TNFa) Biomarker Activity (AID 2283085); conditions: primary human HUVEC with PBMC; actives raise or lower the signal
# Summary of the method: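 Primary human vascular co-culture of HUVEC and PBMC; TNFa ELISA 24 h after treatment, analysed as increase or decrease relative to DMSO control.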
# [7] = read-out: Vascular cell adhesion molecule 1 (VCAM1), VCAM1 (gene 7412); assay: BSK_LPS_VCAM1: BioMAP Diversity Plus: LPS Assay for Vascular cell adhesion molecule 1 (VCAM1) Biomarker Activity (AID 2283086); conditions: primary human HUVEC with PBMC; actives raise or lower the signal
# Summary of the method: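 Primary human vascular co-culture (umbilical vein endothelium plus PBMC) stimulated with LPS received chemical; 24 h later VCAM-1 was read by ELISA. Overt cytotoxicity was assessed by sulforhodamine B staining of parallel cultures at the same time point.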
# CD38, CD38 (gene 952) = assay: BSK_SAg_CD38: BioMAP Diversity Plus: SAg Assay for CD38 Biomarker Activity (AID 2283087); conditions: primary human HUVEC with PBMC; actives raise or lower the signal
# Summary of the method: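 Fluorescence ELISA of cell-surface CD38 served as the read-out, with either increase or decrease fitted against DMSO controls. Cells were a human umbilical vein endothelium plus PBMC co-culture under SEB/TSST-1 stimulation, measured 24 h after dosing.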
# CD40, CD40 (gene 958) = assay: BSK_SAg_CD40: BioMAP Diversity Plus: SAg Assay for CD40 Biomarker Activity (AID 2283088); conditions: primary human HUVEC with PBMC; actives raise or lower the signal
# Summary of the method: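 HUVEC/PBMC co-culture, 24 h post-dose; CD40 by ELISA, fluorescence intensity; bidirectional fit vs DMSO negative control.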
# CD69, CD69 (gene 969) = assay: BSK_SAg_CD69: BioMAP Diversity Plus: SAg Assay for CD69 Biomarker Activity (AID 2283089); conditions: primary human HUVEC with PBMC; actives raise or lower the signal;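 on AC50: cell surface CD69 protein quantified by ELISA with fluorescence detection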
# Summary of the method: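 Values derive from bidirectional fitting relative to DMSO vehicle. Cells: umbilical vein endothelium plus peripheral blood mononuclear cells, treated 24 h before fluorescent ELISA for CD69.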
# [8] = read-out: Monocyte Chemoattractant Protein-1 (MCP1), CCL2 (gene 6347); assay: BSK_SAg_MCP1: BioMAP Diversity Plus: SAg Assay for Monocyte Chemoattractant Protein-1 (MCP1) Biomarker Activity (AID 2283090); conditions: primary human HUVEC with PBMC; actives raise or lower the signal
# Summary of the method: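 MCP-1 levels in the endothelial–PBMC SAg co-culture were quantified by ELISA at 24 h post-dosing; both increases and decreases versus DMSO scored. Cytotoxicity monitored by SRB total protein in parallel cultures.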
# [9] = read-out: E-selectin (Homo sapiens) (UniProt P16581); assay: BSK_SAg_Eselectin: BioMAP Diversity Plus: SAg Assay for Eselectin Biomarker Activity (AID 2283091); conditions: primary human HUVEC with PBMC; actives raise or lower the signal
# Summary of the method: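 E-selectin ELISA readout at 24 h post-dosing in human umbilical vein endothelial cell/PBMC co-culture; gain or loss of signal fitted relative to DMSO baseline.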
# [10] = read-out: Monokine induced gamma interferon (MIG), CXCL9 (gene 4283); assay: BSK_SAg_MIG: BioMAP Diversity Plus: SAg Assay for Monokine induced gamma interferon (MIG) Biomarker Activity (AID 2283092); conditions: primary human HUVEC with PBMC; actives raise or lower the signal
# Summary of the method: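 Values reflect bidirectional fitting of ELISA-measured MIG against DMSO vehicle, taken 24 h after dosing of a co-culture of human umbilical vein endothelial cells and peripheral blood mononuclear cells.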
# [11] = BSK_SAg_PBMCCytotoxicity: PBMC Cytotoxicity Assessment in the BioMAP Diversity Plus: SAg Assay (AID 2283093); conditions: primary human HUVEC with PBMC;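 further: PBMC viability measured as Alamar Blue reduction fluorescence at 546/580 nm; fitted both ways against DMSO so a hit may be loss or gain of signal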;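 on AC50: PBMC superantigen activated with SEB plus TSST-1 one hour after compound addition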
# Summary of the method: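 HUVEC/PBMC co-culture; PBMC exposed to chemical 1 h before SEB and TSST-1 activation (20 ng/mL each), incubated 90 h, then Alamar Blue 6 h, fluorescence 546/580 nm. Bidirectional fit versus DMSO baseline.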
# [12] = read-out: Interleukin-8 (IL8), CXCL8 (gene 3576); assay: BSK_SAg_IL8: BioMAP Diversity Plus: SAg Assay for Interleukin-8 (IL8) Biomarker Activity (AID 2283094); conditions: primary human HUVEC with PBMC; actives raise or lower the signal
# Summary of the method: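 In this co-culture of human umbilical vein endothelium with peripheral blood mononuclear cells, IL-8 is assayed by ELISA at 24 h. DMSO serves as baseline for bidirectional curve fitting.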
# [13] = BSK_SAg_Proliferation: Cell Proliferation Assessment in the BioMAP Diversity Plus: SAg Assay (AID 2283095); conditions: primary human HUVEC with PBMC;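 further: relative cell number as total protein by SRB absorbance in sub-confluent culture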
# Summary of the method: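 Readout is SRB-stained protein (560 nm) in a primary human HUVEC and PBMC co-culture; sub-confluent cultures are read at 96 h. Activity is fitted bidirectionally using DMSO as baseline.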
# [14] = BSK_SAg_SRB: Viability Assessment in the BioMAP Diversity Plus: SAg Assay (AID 2283096); conditions: primary human HUVEC with PBMC;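 further: cells read one day after compound addition; hits may be either gain or loss of signal compared with DMSO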
# Summary of the method: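 Human umbilical vein endothelial cells co-cultured with PBMC, read 24 h after compound dosing. Total protein measured by sulforhodamine B staining (0.1% SRB after 10% TCA fixation, absorbance 560 nm); bidirectional fit versus DMSO baseline.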
# [15] = molecular target: Cytochrome P450 3A4 (Homo sapiens) (UniProt P08684); assay: NVS_ADME_hCYP3A4: NovaScreen (NVS) CYP450-related Enzyme Activity (ADME) Assay for human CYP3A4 (AID 2283110; active means hit-call score of the fitted dose curve at least 0.9, where 1 is the maximum)
# Cytochrome P450 3A4 (Homo sapiens), sequence (P08684 whole entry, looked up): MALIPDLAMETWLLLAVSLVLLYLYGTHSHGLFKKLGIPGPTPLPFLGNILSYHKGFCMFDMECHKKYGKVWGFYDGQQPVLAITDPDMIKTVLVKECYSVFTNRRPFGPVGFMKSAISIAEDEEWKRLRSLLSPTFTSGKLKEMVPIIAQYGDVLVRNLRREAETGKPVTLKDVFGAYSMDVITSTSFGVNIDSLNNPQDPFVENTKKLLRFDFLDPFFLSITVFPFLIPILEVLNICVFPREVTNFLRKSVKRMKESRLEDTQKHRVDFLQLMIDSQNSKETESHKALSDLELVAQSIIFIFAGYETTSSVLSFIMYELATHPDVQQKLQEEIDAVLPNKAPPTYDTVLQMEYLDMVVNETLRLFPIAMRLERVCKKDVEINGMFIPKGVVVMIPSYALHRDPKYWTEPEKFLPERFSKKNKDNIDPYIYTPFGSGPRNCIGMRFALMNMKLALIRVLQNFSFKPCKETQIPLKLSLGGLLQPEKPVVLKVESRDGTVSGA
# Summary of the method: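 Cell-free recombinant enzyme expressed in insect cells; fluorescent substrate turnover read after 0.33 h, acetonitrile as negative control. Primary screen in duplicate at 10 uM, actives then tested in concentration series.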
# Tumor necrosis factor (Homo sapiens), sequence (P01375 whole entry, looked up): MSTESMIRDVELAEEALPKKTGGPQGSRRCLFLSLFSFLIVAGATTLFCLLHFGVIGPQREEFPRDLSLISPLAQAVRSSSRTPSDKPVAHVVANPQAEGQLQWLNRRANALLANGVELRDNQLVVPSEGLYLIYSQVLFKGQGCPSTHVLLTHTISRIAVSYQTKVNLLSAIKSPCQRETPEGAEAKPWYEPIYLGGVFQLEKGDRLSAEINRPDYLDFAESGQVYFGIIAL
# E-selectin (Homo sapiens), sequence (P16581 whole entry, looked up): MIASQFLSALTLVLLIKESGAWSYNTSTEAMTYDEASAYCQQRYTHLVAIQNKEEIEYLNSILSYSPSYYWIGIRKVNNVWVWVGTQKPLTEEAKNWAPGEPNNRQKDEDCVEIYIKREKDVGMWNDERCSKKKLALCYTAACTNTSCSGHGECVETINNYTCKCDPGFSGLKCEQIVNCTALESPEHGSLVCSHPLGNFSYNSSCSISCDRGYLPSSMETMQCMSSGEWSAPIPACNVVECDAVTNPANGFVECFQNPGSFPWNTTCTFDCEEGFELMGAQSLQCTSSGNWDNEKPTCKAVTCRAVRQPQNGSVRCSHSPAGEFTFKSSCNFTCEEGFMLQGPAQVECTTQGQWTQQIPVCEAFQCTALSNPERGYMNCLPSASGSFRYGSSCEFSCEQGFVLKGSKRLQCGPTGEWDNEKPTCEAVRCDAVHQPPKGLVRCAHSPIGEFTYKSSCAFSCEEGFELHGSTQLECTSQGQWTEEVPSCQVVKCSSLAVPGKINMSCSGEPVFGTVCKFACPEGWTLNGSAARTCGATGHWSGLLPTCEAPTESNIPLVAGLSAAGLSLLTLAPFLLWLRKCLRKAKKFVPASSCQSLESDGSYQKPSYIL
smiles,measurement,setting,value
CCN(CC)c1ccc2c(C)cc(=O)oc2c1,outcome,[1],inactive
same,outcome,[2],inactive
same,AC50,[3],6.52 µM (active)
same,outcome,[4],inactive
same,outcome,[5],inactive
same,outcome,[6],inactive
same,outcome,[7],inactive
same,outcome,"CD38, CD38 (gene 952)",inactive
same,outcome,"CD40, CD40 (gene 958)",inactive
same,outcome,"CD69, CD69 (gene 969)",inactive
same,outcome,[8],inactive
same,outcome,[9],inactive
same,outcome,[10],inactive
same,outcome,[11],inactive
same,outcome,[12],inactive
same,outcome,[13],inactive
same,outcome,[14],inactive
same,outcome,[15],inactive
FC(F)(F)C(F)(F)C(F)(F)N(C(F)(F)C(F)(F)C(F)(F)F)C(F)(F)C(F)(F)C(F)(F)F,outcome,[2],inactive
same,outcome,[3],inactive
same,outcome,[4],inactive
same,outcome,[5],inactive
same,outcome,[6],inactive
same,outcome,[7],inactive
same,outcome,"CD38, CD38 (gene 952)",inactive
same,outcome,"CD40, CD40 (gene 958)",inactive
same,outcome,"CD69, CD69 (gene 969)",inactive
same,outcome,[8],inactive
same,outcome,[9],inactive
same,outcome,[10],inactive
same,outcome,[13],inactive
same,outcome,[14],inactive
C=C(C)C(=O)OCC(F)(F)C(F)(F)C(F)(F)C(F)(F)C(F)(F)C(F)(F)C(F)(F)F,outcome,[2],inactive
same,outcome,[3],inactive
same,outcome,[4],inactive
same,outcome,[5],inactive
same,AC50,[6],0.0246 µM (active)
same,outcome,[6],inactive
same,outcome,[7],inactive
same,outcome,"CD38, CD38 (gene 952)",inactive
same,outcome,"CD40, CD40 (gene 958)",inactive
same,outcome,"CD69, CD69 (gene 969)",inactive
same,outcome,[8],inactive
same,outcome,[9],inactive
same,outcome,[10],inactive
same,outcome,[13],inactive
same,outcome,[14],inactive
CCc1ccc(C(c2ccc(CC)cc2)C(Cl)Cl)cc1,AC50,[2],31.4 µM (active)
same,AC50,[3],0.158 µM (active)
same,AC50,[4],20 µM (active)
same,outcome,[5],inactive
same,AC50,[6],29.9 µM (active)
same,AC50,[7],27.2 µM (active)
same,AC50,"CD38, CD38 (gene 952)",27.7 µM (active)
same,AC50,"CD40, CD40 (gene 958)",28.9 µM (active)
same,AC50,"CD69, CD69 (gene 969)",15.1 µM (active)
same,AC50,[8],31.8 µM (active)
same,AC50,[9],26 µM (active)
same,AC50,[10],33.6 µM (active)
same,AC50,[11],14.5 µM (active)
same,AC50,[13],8.44 µM (active)
same,AC50,[14],29.1 µM (active)
Cc1ccc(S(=O)(=O)OCC(F)(F)C(F)(F)C(F)(F)C(F)(F)C(F)(F)C(F)F)cc1,outcome,[2],inactive
same,outcome,[3],inactive
same,outcome,[4],inactive
same,outcome,[5],inactive
same,outcome,[6],inactive
same,outcome,[7],inactive
same,outcome,"CD38, CD38 (gene 952)",inactive
same,outcome,"CD40, CD40 (gene 958)",inactive
same,outcome,"CD69, CD69 (gene 969)",inactive
same,outcome,[8],inactive
same,outcome,[9],inactive
same,outcome,[10],inactive
same,outcome,[11],inactive
same,outcome,[13],inactive
same,AC50,[14],44 µM (active) and 37.4 µM (active)
CC(CCl)OP(=O)(OC(C)CCl)OC(C)CCl (configuration not stated),outcome,[2],inactive
same,outcome,[3],inactive
same,outcome,[4],inactive
same,outcome,[5],inactive
same,outcome,[6],inactive
same,outcome,[7],inactive
same,outcome,"CD38, CD38 (gene 952)",inactive
same,outcome,"CD40, CD40 (gene 958)",inactive
same,outcome,"CD69, CD69 (gene 969)",inactive
same,outcome,[8],inactive
same,outcome,[9],inactive
same,outcome,[10],inactive
same,outcome,[11],inactive
same,outcome,[13],inactive
same,outcome,[14],inactive

# — PubChem BioAssay (EPA / NIEHS)
